In the library only some 3% were active in any assay of this set; here they are far more common.
TbPYK inhibitor: qHTS of Trypanosoma Brucei Inhibitors. pyruvate kinase (Trypanosoma brucei), Q57TT1. TbPYK enzyme, Kinase-Glo Plus ATP luminescence, 45 min. Potency, µM (doses to about 76.8 µM), for the others: top-dose activity, negative = inhibition, usual class: inhibitors. 410,000 tested, 0.12% active. AID 624173, 2012; further: nearly all actives have a fitted effect of over 50% in size
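Luminescent Kinase-Glo Plus end-point after 45 min room-temperature reaction of T. brucei pyruvate kinase started with 130 uM ADP (final). Buffer TEA 50 mM pH 7.2 with KCl, MgCl2, BSA, Tween-20; titration-based qHTS with fitted concentration-effect curves.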
RE007 growth inh: qHTS Assay for Inhibitors of the HIV-1 protein Vpr; Potency, µM (titrated, usually from 92.2 µM), for inactives: top-dose activity change, negative = less growth, most hits filed as inhibitors; S. pombe RE007 Vpr strain, BacTiter-Glo ATP luminescence, 24 h; AID 651644, 2012; 360,000 tested, 0.21% active; active means well fitted falling curve with a large enough effect; inconclusive means small, poorly fitted or top-dose-only effect; inactive means no such curve, though single readings can be large or run the other way; further: nearly all actives have a fitted effect of over 50% in size
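Fission yeast strain RE007, carrying one chromosomally integrated HIV-1 vpr copy, was seeded at OD 0.01 in PMG+AL medium with 23 nL pinned compound. After 24 h at 30 °C and 99% humidity, viability was read by BacTiter-Glo luminescence.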
LmPK inh: qHTS Assay for Inhibitors of Leishmania Mexicana Pyruvate Kinase (LmPK); AID 1721, 2009; 290,000 tested, 0.37% active; purified LmPK, Kinase-Glo ATP luminescence, 1 h; Q27686; Potency, µM (series often up to 57.5 µM), for inactives: at the top dose activity change, negative = inhibition, usual class: inhibitors
Target sequence (Q27686 whole entry, looked up): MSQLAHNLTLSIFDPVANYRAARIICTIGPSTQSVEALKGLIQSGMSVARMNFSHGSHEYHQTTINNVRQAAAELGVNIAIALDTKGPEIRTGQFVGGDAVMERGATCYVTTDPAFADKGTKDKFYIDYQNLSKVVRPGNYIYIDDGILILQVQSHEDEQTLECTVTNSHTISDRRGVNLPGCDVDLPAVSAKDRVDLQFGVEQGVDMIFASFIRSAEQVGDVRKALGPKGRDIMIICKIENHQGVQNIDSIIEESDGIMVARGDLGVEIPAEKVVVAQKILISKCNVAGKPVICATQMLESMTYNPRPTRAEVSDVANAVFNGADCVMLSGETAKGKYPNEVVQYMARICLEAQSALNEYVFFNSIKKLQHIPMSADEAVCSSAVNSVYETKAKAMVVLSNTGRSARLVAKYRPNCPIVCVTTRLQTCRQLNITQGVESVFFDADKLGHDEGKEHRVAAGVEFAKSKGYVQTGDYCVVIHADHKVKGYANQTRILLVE
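0.1 nM LmPK, 0.5 mM PEP, 0.1 mM ADP; 50 mM imidazole pH 7.2, 7 mM MgCl2, 50 mM KCl; 1 h RT. Kinase-Glo luminescence readout, normalized to no-enzyme (full inhibition) and uninhibited wells.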
Sm TGR inh: qHTS Assay for the Inhibitors of Schistosoma Mansoni Peroxiredoxins; Schistosoma mansoni thioredoxin glutathione reductase (TGR), Q962Y6; purified TGR, DTNB reduction, TNB absorbance 405 nm; Potency, µM (top dose mostly 114 µM), without a hit: at the top dose activity change, negative = inhibition, most hits filed as inhibitors; 360,000 tested, 3% active; AID 485364, 2010; further: nearly all actives have a fitted effect of over 60% in size
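TGR 20 nM + NADPH 100 uM (dispensed conc.), cpd preinc 15 min RT; start with NADPH (500 uM addition) then DTNB (15 mM addition). Kinetic TNB absorbance, 405 nm filter. Four-parameter Hill fit across titration.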
Active calls of the source: *. Unless noted, the call rests on the fitted dose curve; in most records, active means well fitted curve in the direction sought with a large enough effect; inconclusive means small, poorly fitted or top-dose-only effect, or another doubt; inactive means no such curve, though single readings can be large; an effect the other way counts as inactive or inconclusive. On the % scale 0 is the no-effect control and ±100 the full control effect; potency means the concentration at half of the fitted maximal effect.

Cc1ccc(S(=O)(=O)c2nc(-c3ccccc3)oc2SCC(=O)NCC2CCCO2)cc1 (stereo not given) was read as TbPYK inhibitor 8%, RE007 growth inh -3%, LmPK inh 0% and Sm TGR inh -12%.
COc1ccc(C(=O)CN2CCN(c3ccc(Cl)cc3)CC2)cc1OC was read as TbPYK inhibitor -7%, RE007 growth inh 5%, LmPK inh -4% and Sm TGR inh 35µM*.
For CCOC(=O)C1=C(CSc2nc(C)ccc2C#N)OC(N)=C(C#N)C1c1cccc(OC)c1OC (stereo not given) the results were TbPYK inhibitor inconclusive, RE007 growth inh 15%, LmPK inh 24% and Sm TGR inh 13µM*.
For NCc1oc(-c2ccccc2)cc1C(=O)O the results were TbPYK inhibitor 7%, RE007 growth inh 0%, LmPK inh 4% and Sm TGR inh 45µM*.
CCN(CC)c1ccc(/C=C/C(=O)c2cccnc2)cc1 was read as TbPYK inhibitor -3%, RE007 growth inh 19%, LmPK inh 1% and Sm TGR inh 4%.
O=C(Nc1cccc(S(=O)(=O)NC2=NCCCCC2)c1)c1cc(-c2ccco2)nc2ccccc12 was read as TbPYK inhibitor -15%, RE007 growth inh -15%, LmPK inh 6% and Sm TGR inh 11µM*.
Screening Cc1nc(NS(=O)(=O)c2ccccc2)sc1NC(=O)OCCN(C)C returned TbPYK inhibitor -8%, RE007 growth inh 18%, LmPK inh -6% and Sm TGR inh 32µM*.
For Clc1ccc2[nH]c3c(c2c1)CCc1cn[nH]c1-3 the results were TbPYK inhibitor -5%, RE007 growth inh 35µM*, LmPK inh 2% and Sm TGR inh -34%.
Screening Cc1ccccc1CS(=O)(=O)Cc1ccc(C(=O)NCc2ccccn2)o1 returned TbPYK inhibitor -4%, RE007 growth inh -7%, LmPK inh -4% and Sm TGR inh 13µM*.
`COc1ccc(N(C(=O)c2ccco2)S(=O)(=O)c2cccs2)cc1` gave TbPYK inhibitor -9%, RE007 growth inh 14%, LmPK inh 2% and Sm TGR inh inconclusive.
Screening CCOc1ccc(NC(=O)Cc2coc3ccc(C)cc23)cc1 returned TbPYK inhibitor 2% and Sm TGR inh 6%.
O=C(/C=C/c1ccc(Br)o1)NCCCN1CCOCC1 was read as TbPYK inhibitor -3%, RE007 growth inh -10%, LmPK inh 7% and Sm TGR inh 4.5µM*.
COc1ccccc1N1CCN(C(=O)c2ccc3nc(-c4ccco4)c(-c4ccco4)nc3c2)CC1 was read as TbPYK inhibitor inconclusive, RE007 growth inh 22%, LmPK inh 9% and Sm TGR inh 14µM*.
CCCC(=O)Nc1sc2c(c1C#N)CC(C)(C)NC2(C)C was read as TbPYK inhibitor -9%, RE007 growth inh -4%, LmPK inh 2% and Sm TGR inh -10%.
For COc1ccc(C(C)=O)cc1COC(=O)c1ccc(N)c([N+](=O)[O-])c1 the results were TbPYK inhibitor -1%, RE007 growth inh -18%, LmPK inh 6% and Sm TGR inh 8.9µM*.
For N/C(=N\OC(=O)c1cccs1)c1cccc(Br)c1 the results were TbPYK inhibitor -5%, RE007 growth inh -27% and LmPK inh 16µM*.
Screening Cc1cc(=O)oc(C)c1C(=O)NCCCN1CCN(c2ccccc2F)CC1 returned TbPYK inhibitor 6%, RE007 growth inh -21%, LmPK inh 2% and Sm TGR inh 35µM*.
CCOC(=O)C1=C(C)N=C2c3ccccc3C(=O)C2C1c1ccc(Cl)cc1 (stereo not given) was read as TbPYK inhibitor 0%, RE007 growth inh -10%, LmPK inh -1% and Sm TGR inh -9%.
Screening COC(=O)c1ccccc1S(=O)(=O)N(Cc1ccco1)Cc1cc2cc(OC)ccc2[nH]c1=O returned TbPYK inhibitor -3%, RE007 growth inh 3%, LmPK inh -2% and Sm TGR inh 7.1µM*.
For CC(=O)Cc1nsc(Nc2cccc(C)c2)n1 the results were TbPYK inhibitor 2%, RE007 growth inh -13%, LmPK inh -8% and Sm TGR inh -4%.

Bioassay records from PubChem.
